Test results published in PubChem BioAssay (NCATS).
Where “and” joins values, the source holds several entries; their conditions need not be identical. Identical values can stand only once. Results filed as inconclusive are left out. Calls of active or inactive are those of the source. Unless noted, calls come from the whole dose curve; as a rule, active = well fitted curve in the direction sought with a large enough effect; inconclusive = small, poorly fitted or top-dose-only effect, or another doubt; inactive = no such curve, though single readings can be large; an effect the other way counts as inactive or inconclusive.

What was measured:
[1] = Cellular Toxicity (caspase-3) SK-N-SH (AID 661);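 note: 0% = DMSO basal and 100% = 10 µM staurosporine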
In short: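 Caspase 3/7 activation was read by luminogenic substrate cleavage after 16 hour treatment of SK-N-SH cells. Signal was scaled between DMSO and 10 uM staurosporine, and concentration-response data were fitted with the Hill equation for AC50.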

[2] = Cellular Toxicity (caspase-3) H-4-II-E (AID 663); conditions: Potency: caspase-3 activation;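 note: 0% = DMSO basal and 100% = 100 µM tamoxifen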
In short: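 H-4-II-E rat hepatoma, 1500 cells/well, 5 hr settle at 37 °C; compound 16 hr, 37 °C, complete medium; Caspase-Glo 3/7, 20 min RT; luminescence. DMSO = 0%, 100 uM tamoxifen = 100%; Hill-equation AC50.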

[3] = MultiTox-Fluor Cytotoxicity Assay - LYMP1-001 - Live Cells (AID 947);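 note: 0% = DMSO only and full inhibition = tetraoctylammonium bromide control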
[4] = qHTS assay for small molecule disruptors of the mitochondrial membrane potential - 1 hr assay (AID 651754; calls by dose curve; note: % is set by controls: 0 for no effect and ±100 for the full control effect; nearly all actives have a fitted effect of over 35% in size)
In short: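 Mitochondrial potential in living HepG2 cells after 1 hr compound treatment at 37C was read with Mito-MPS dye added for a further 30 min. Red aggregate and green monomer fluorescence were measured; loss of potential leaves dye as cytoplasmic monomers.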

[5] = qHTS assay for small molecule agonists of the antioxidant response element (ARE) signaling pathway measured by Nrf2-dependant transcriptional activity (AID 720636; active = well fitted curve in the direction sought with a large enough effect in the repeat runs; an effect the other way counts as inactive or inconclusive;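 note: HepG2 cells with an ARE-driven luciferase reporter; % of control where 0% means no effect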)
In short: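 We exposed ARE-luc HepG2 cells, seeded in assay medium with 1% dialyzed FBS and allowed 6 hr to adhere, to test compounds overnight (16 hr, 37 C) before measuring luciferase with ONE-Glo.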

[6] = molecular target: Nuclear receptor subfamily 1 group I member 2 (Rattus norvegicus) (UniProt Q9R1A7); test: qHTS assay for small molecule activators of the rat pregnane X receptor (rPXR) signaling pathway (AID 651751; call rule not given here; note: 0% is about no effect); conditions: rPXR reporter cells, luciferase (One-Glo), 24 h
Nuclear receptor subfamily 1 group I member 2 (Rattus norvegicus), sequence (Q9R1A7 whole entry, looked up): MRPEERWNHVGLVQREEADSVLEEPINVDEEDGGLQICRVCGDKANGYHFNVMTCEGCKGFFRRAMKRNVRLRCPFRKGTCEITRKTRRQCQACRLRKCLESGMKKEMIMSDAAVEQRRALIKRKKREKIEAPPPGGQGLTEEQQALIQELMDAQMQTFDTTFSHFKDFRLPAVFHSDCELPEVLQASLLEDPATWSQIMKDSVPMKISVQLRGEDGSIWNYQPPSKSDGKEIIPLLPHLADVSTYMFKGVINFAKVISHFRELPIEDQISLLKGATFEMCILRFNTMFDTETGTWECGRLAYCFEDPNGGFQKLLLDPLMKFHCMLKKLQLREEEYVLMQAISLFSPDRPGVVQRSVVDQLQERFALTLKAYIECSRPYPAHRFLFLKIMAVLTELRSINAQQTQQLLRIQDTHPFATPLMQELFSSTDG

[7] = Cell Viability - H-4-II-E (AID 543);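 note: cells exposed to compound for 40 hours; % is set by controls: 0 for no effect and ±100 for the full control effect; nearly all actives have a fitted effect of over 35% in size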
In short: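 CellTiter-Glo luminescence (intracellular ATP) measured after 40 h compound exposure at 37 °C in H-4-II-E rat hepatoma cells seeded at 1500/well. Values are AC50s fitted with the standard Hill equation.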

[8] = Cell Viability - SH-SY5Y (AID 544); conditions: SH-SY5Y neuroblastoma cell viability; viability change, negative = cytotoxic: at 92.2 µM (top of the series);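 note: cells exposed to compound for 40 hours; 0% = DMSO alone and -100% = 100 µM tamoxifen; nearly all actives have a fitted effect of over 55% in size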
In short: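 Cytotoxicity measured via ATP-dependent luciferase luminescence (CellTiter-Glo) following 40 h, 37 °C exposure of 1500 SH-SY5Y cells per well. Concentration-response data were fitted with the standard Hill equation to give AC50.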

[9] = Cell Viability - LYMP2-001 (AID 921);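 note: 0% = DMSO only and full inhibition = tetraoctylammonium bromide control wells; nearly all actives have a fitted effect of over 70% in size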
In short: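 qHTS, 1536-well; lymphoblastoid cells, 24 hr compound, 37 C; ATP by CellTiter-Glo, 30 min RT; luminescence; Hill-fit AC50.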

[10] = Cell Viability - LYMP1-003 - Assay at 24 hr (AID 963);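 note: plate controls were DMSO only for no effect and tetraoctylammonium bromide positive control for full effect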
In short: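 Concentration-response qHTS: ATP loss measured by CellTiter-Glo luminescence after 24 h compound exposure at 37 C. Cells were LYMP1-003 human lymphoblastoid, 2500 per well. AC50 derived via standard Hill equation modeling.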

[11] = Cell Viability - LYMP1-003 - Assay at 40 hr (AID 964); note: % is set by controls: 0 for no effect and ±100 for the full control effect; nearly all actives have a fitted effect of over 60% in size
In short: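 Viability is taken as cellular ATP, read by CellTiter-Glo luminescence after 40 h of compound exposure at 37 C. Cells: human lymphoblastoid line LYMP1-003 at 2500/well; AC50 values derived by Hill-equation fitting of concentration-response data.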

[12] = Cell Viability - LYMP2-005 (AID 967);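 note: plate controls were DMSO only for no effect and 92 µM tetraoctylammonium bromide control for full effect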
In short: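 qHTS viability screen in LYMP2-005 cells: 24 h at 37 C with compound, ATP luminescence via CellTiter-Glo, AC50 from Hill curves.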

[13] = Cell Viability - LYMP2-012 (AID 982);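 note: cellular ATP by luciferase luminescence where a drop means cytotoxicity; cells exposed to compound for one day before reading; 0% = DMSO only and full loss = 92 µM tetraoctylammonium bromide; nearly all actives have a fitted effect of over 55% in size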
[14] = Cell Viability - LYMP2-022 (AID 987);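 note: 0% = DMSO alone and full effect = tetraoctylammonium bromide at 92 µM; nearly all actives have a fitted effect of over 55% in size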
In short: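 Cytotoxicity read as decreased cellular ATP (CellTiter-Glo luminescence, 30 min room temperature) after 24 hours compound exposure of 2500 lymphoblastoid LYMP2-022 cells/well at 37 C. Concentration-response data fitted with standard Hill equation for AC50.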

[15] = qHTS assay for small molecule antagonists of the retinoid-related orphan receptor gamma (ROR-gamma) signaling pathway - cell viability counter screen (AID 720652; active = well fitted curve in the direction sought with a large enough effect in the repeat runs; an effect the other way counts as inactive or inconclusive;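 note: CHO reporter cells with doxycycline-induced ROR-gamma expression; compound exposure lasted 16 hr before ATP read; % is set by controls: 0 for no effect and ±100 for the full control effect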)
In short: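 Cytotoxicity counter screen: intracellular ATP (CellTiter-Glo luminescence) measured in the doxycycline-induced CHO RORE-luciferase reporter line after 16 hr compound exposure at 37 C, 5% CO2.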

C=CC(=O)OCCO
inactive: Potency [1] | Potency [2] | outcome [3] | Potency [4] | Potency [5] | max response [6] 0.767%

CC(=O)[O-].CC(=O)[O-].CC(=O)[O-].[Cr+3]
inactive: Potency [7] | Potency [8] | Potency [1] | Potency [2] | Potency [9] | outcome [10] | Potency [11] | Potency [12] | Potency [13] | Potency [14] | Potency [4] | Potency [5] | Potency [15]

CCOS(C)(=O)=O
inactive: Potency [7] | Potency [8] | Potency [2] | Potency [9] | outcome [3] | outcome [10] | Potency [11] | Potency [12] | Potency [13] | Potency [14] | Potency [4] | Potency [5] | Potency [15] | max response [6] 1.86%

O=[N+]([O-])c1cc(Cl)c(Cl)cc1Cl
inactive: Potency [7] | Potency [8] | Potency [1] | Potency [2] | Potency [9] | outcome [3] | Potency [11] | Potency [12] | Potency [14] | Potency [4] | Potency [5] | Potency [15] | max response [6] -0.165%

CCC[N+](=O)[O-]
inactive: Potency [7] | Potency [8] | Potency [1] | Potency [2] | Potency [9] | outcome [3] | outcome [10] | Potency [11] | Potency [12] | Potency [13] | Potency [14] | Potency [4] | Potency [5] | Potency [15] | max response [6] 7.37%

O=[N+]([O-])c1ccccc1CCl
inactive: Potency [8] | Potency [1] | Potency [2] | outcome [3] | outcome [10] | Potency [11] | Potency [12] | Potency [13] | Potency [4] | max response [6] 5.58%

[O-][Cl+]O
inactive: Potency [7] | Potency [8] | Potency [2] | Potency [9] | outcome [3] | outcome [10] | Potency [12] | Potency [13] | Potency [14] | Potency [4] | Potency [5] | Potency [15]

N#CCCCCC#N
inactive: Potency [7] | Potency [8] | Potency [1] | Potency [2] | Potency [9] | outcome [3] | outcome [10] | Potency [11] | Potency [12] | Potency [13] | Potency [14] | Potency [4] | Potency [5] | Potency [15] | max response [6] 9.56%

O=P(OCCCl)(OCCCl)OCCCl
inactive: Potency [7] | Potency [8] | Potency [1] | Potency [2] | Potency [9] | outcome [3] | outcome [10] | Potency [11] | Potency [12] | Potency [13] | Potency [14] | Potency [4] | Potency [5] | Potency [15] | max response [6] 6.23%

CN(C)C(=O)Nc1cccc(C(F)(F)F)c1
inactive: Potency [7] | Potency [8] | Potency [1] | Potency [2] | Potency [9] | outcome [3] | outcome [10] | Potency [11] | Potency [12] | Potency [13] | Potency [14] | Potency [4] | Potency [5] | Potency [15] | max response [6] 16.9% and 5.91%
